# From PubChem BioAssay
# The entries come from a sample that favours hits as a whole.
# C diff growth = blocks growth of Clostridium difficile; Clostridium difficile clinical isolate growth, OD600, 24 h; stronger effect = lower value; 0.25% of 86,000 active; growth activity, negative = inhibition, % at 16 µg/mL (by protocol);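 active = mean growth activity at or below -80% and every replicate also at or below -80%; inconclusive = mean at or below -80% but some replicate above -80%; inactive = mean growth activity above -80%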
# T cruzi growth-1 = inhibitors of T. cruzi proliferation | T. cruzi beta-gal in NIH3T3, GalScreen luminescence, 90 h | inhibition, % at 8.34 µM | 5.9% of 77,000 active | AID 624255;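 active = mean inhibition above about 93%, with at least 55% of replicates each passing it, limit read from the data, passing the limit was not always enough; inconclusive = only one of those two conditions holds; inactive = neither condition holds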
# T cruzi growth-2 = blocks T. cruzi growth in NIH3T3 host cells; shares compounds with T cruzi growth-1; T. cruzi beta-gal in NIH3T3, GalScreen luminescence, 90 h; inhibition, % at 8.35 µM; 72% of 5,600 active;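 active = mean replicate inhibition above about 95% and at least 55% of replicates individually reaching it, limit read from the data; inconclusive = only one of the two criteria is met; inactive = neither criterion is met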
# T cruzi growth-3 = blocks T. cruzi growth in NIH3T3 host cells. shares compounds with T cruzi growth-1. T. cruzi beta-gal in NIH3T3, GalScreen luminescence, 90 h. inhibition, % at 2.09 µM. 21% of 5,600 active. AID 651740;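 active = mean inhibition above about 95%, with at least 55% of replicates also reaching it, limit read from the data; inconclusive = meets just one of the two conditions; inactive = meets neither condition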
# NIH3T3 tox = NIH/3T3 (mouse) viability loss; shares compounds with T cruzi growth-1; NIH/3T3 viability, CellTiter-Glo ATP luminescence, 90 h; cytotoxicity (signal decrease), % at 8.35 µM; 14% of 5,600 active; AID 651742;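 active = mean signal decrease across replicates above about 35% based on untreated-well scatter, with enough replicates individually passing, limit read from the data; inconclusive = no rule stated though some were filed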
# 3T3 cytotox 2 = NIH/3T3 (mouse) viability loss | shares compounds with T cruzi growth-1 | NIH/3T3 viability, CellTiter-Glo ATP luminescence, 90 h | inhibition, % at 24.9 µM | 56% of 5,600 active;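 active = mean loss of cell viability signal at or above a set limit, and enough replicates individually reaching it; inconclusive = meets only the mean limit or only the replicate share; inactive = meets neither condition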
# Hits are given with their value; . = inactive; ? = inconclusive; / = no result given.
SMILES,C diff growth,T cruzi growth-1,T cruzi growth-2,T cruzi growth-3,NIH3T3 tox,3T3 cytotox 2
COc1ccc(C#Cc2ccc3c(c2)[C@@H]2[C@@H](CCN2C(=O)C2CCC2)[C@@H](CO)N3)cc1,.,/,/,/,/,/
C[C@@H]1CCCCO[C@H](CN(C)Cc2ccc(C(F)(F)F)cc2)[C@H](C)CN([C@H](C)CO)C(=O)c2cc(NS(=O)(=O)c3ccc(F)cc3)ccc2O1,.,.,/,/,/,/
C[C@H](CO)N1C[C@H](C)[C@H](CN(C)S(=O)(=O)c2ccccc2)Oc2c(NC(=O)Nc3ccc4c(c3)OCO4)cccc2C1=O,.,.,/,/,/,/
C[C@@H]1CN([C@@H](C)CO)C(=O)c2cc(NC(=O)Nc3ccccc3)ccc2O[C@@H](C)CCCCO[C@H]1CN(C)C(=O)C1CCCCC1,.,.,/,/,/,/
CCCN(C)C[C@@H]1Oc2cc(C#CC3CCCC3)ccc2S(=O)(=O)N([C@@H](C)CO)C[C@@H]1C,.,99,113,.,.,104
C[C@@H]1CN([C@@H](C)CO)C(=O)c2cc(NC(=O)Nc3ccc(C(F)(F)F)cc3)ccc2O[C@@H](C)CCCCO[C@@H]1CN(C)C(=O)Nc1ccc2c(c1)OCO2,.,/,/,/,/,/
O=C(C[C@H]1C[C@@H]2c3cc(NC(=O)NC4CCCC4)ccc3O[C@@H]2[C@@H](CO)O1)NCc1ccccc1F,.,.,/,/,/,/
CC(C)COC(=O)N(C)C[C@H]1OCc2cnnn2CCCC(=O)N([C@@H](C)CO)C[C@H]1C,.,.,/,/,/,/
O=C(Nc1cccc(F)c1)N1CCCCN2[C@@H](CO)[C@@H](c3ccc(-c4ccncc4)cc3)[C@@H]2C1,.,?,104,.,.,43
O=C(c1ccccn1)N1CC[C@@H]2[C@H]1c1cc(-c3ccccc3F)ccc1N[C@@H]2CO,.,.,/,/,/,/
CCCNC(=O)N1[C@@H](C#N)[C@H](c2ccc(C#Cc3ccc(F)cc3)cc2)[C@@H]1CO,.,103,105,.,.,40
N#Cc1cccc(-c2ccc([C@H]3[C@@H](CO)N4CCCCN(S(=O)(=O)c5ccccc5)C[C@H]34)cc2)c1,.,.,/,/,/,/
CC(=O)N1[C@H](CO)[C@H](c2ccccc2)[C@H]1CN(CC1CCC1)C(=O)CN(C)C,.,101,?,.,.,.
C[C@@H]1CCCCO[C@H](CN(C)Cc2ccc(C(F)(F)F)cc2)[C@H](C)CN([C@H](C)CO)C(=O)c2cc(NC(=O)c3ccccc3)ccc2O1,.,.,/,/,/,/
C[C@@H]1CCCCO[C@@H](CN(C)Cc2ccc(C(F)(F)F)cc2)[C@H](C)CN([C@H](C)CO)C(=O)c2cc(NS(=O)(=O)c3ccc(Cl)cc3)ccc2O1,.,.,/,/,/,/
CCCNC(=O)C[C@@H]1CC[C@@H]2[C@@H](COc3ccc(NC(=O)CCC)cc3C(=O)N2C)O1,.,.,/,/,/,/
COc1ccc(CN(C)C[C@@H]2OCCCC[C@H](C)Oc3ccc(NC(=O)Nc4ccc5c(c4)OCO5)cc3C(=O)N([C@H](C)CO)C[C@@H]2C)cc1,/,101,.,106,.,107
COc1ccc(S(=O)(=O)N(C)C[C@@H]2Oc3cc(C4=CCCC4)ccc3S(=O)(=O)N([C@H](C)CO)C[C@H]2C)cc1,.,.,/,/,/,/
C[C@@H]1CN([C@H](C)CO)C(=O)c2cc(NC(=O)Nc3cccc4ccccc34)ccc2O[C@@H](C)CCCCO[C@H]1CN(C)S(=O)(=O)c1ccc(Cl)cc1,.,.,/,/,/,/
COc1ccc(CN(C)C[C@H]2OCCCC[C@@H](C)Oc3ccc(NC(=O)Nc4ccc5c(c4)OCO5)cc3C(=O)N([C@@H](C)CO)C[C@@H]2C)cc1,/,.,/,/,/,/
COc1ccc(NC(=O)Nc2ccc3c(c2)C(=O)N([C@H](C)CO)C[C@H](C)[C@@H](CN(C)Cc2ccncc2)OCCCC[C@@H](C)O3)cc1,.,.,/,/,/,/
Cc1ccc(S(=O)(=O)N[C@H]2CC[C@H](CC(=O)N3CCC(Cc4ccccc4)CC3)O[C@H]2CO)cc1,.,.,/,/,/,/
C[C@@H]1CN([C@H](C)CO)S(=O)(=O)c2ccc(/C=C/c3ccccc3)cc2O[C@@H]1CN(C)C(=O)c1ccncc1,.,.,/,/,/,/
COc1ccc(NC(=O)N(C)C[C@@H]2OCCCC[C@H](C)Oc3ccc(NC(=O)Nc4ccc5c(c4)OCO5)cc3C(=O)N([C@@H](C)CO)C[C@@H]2C)cc1,.,.,/,/,/,/
CC(C)NC(=O)N(C)C[C@H]1Oc2c(NC(=O)Nc3cccc4ccccc34)cccc2C(=O)N([C@H](C)CO)C[C@@H]1C,.,.,/,/,/,/
SMILES,C diff growth,T cruzi growth-1,T cruzi growth-2,T cruzi growth-3,NIH3T3 tox,3T3 cytotox 2
C/C=C/c1ccc2c(c1)O[C@H](CN(C)C(=O)C1CCOCC1)[C@H](C)CN([C@H](C)CO)S2(=O)=O,.,.,/,/,/,/
COc1ccccc1-c1ccc([C@H]2[C@@H](CO)N3CCCCN(C(=O)CN4CCOCC4)C[C@H]23)cc1,.,.,/,/,/,/
Cc1cccc(S(=O)(=O)N2CC[C@@H]3[C@H]2c2cc(Br)ccc2N(C)[C@H]3CO)c1,.,.,/,/,/,/
COc1ccc(NC(=O)Nc2ccc3c(c2)C(=O)N([C@H](C)CO)C[C@H](C)[C@H](CN(C)Cc2ccc(Cl)c(Cl)c2)OCCCC[C@@H](C)O3)cc1,.,121,104,107,.,.
CCCNC(=O)N1[C@@H](CO)[C@@H]2c3ccccc3N(C(=O)NC(C)C)C[C@@H]21,.,.,/,/,/,/
CC1C=NC(S(=O)(=O)N2CC[C@@H]3[C@H]2c2cc(-c4cccc(F)c4)ccc2N(C)[C@H]3CO)=N1 (stereo partly specified),.,?,104.5,.,.,.
CN(C)C(=O)C[C@H]1CC[C@H](NC(=O)C2CC2)[C@@H](CO)O1,.,/,/,/,/,/
CC(C)OC(=O)N(C)C[C@H]1OCc2ccccc2-c2c(n(C)c3ccccc23)C(=O)N([C@@H](C)CO)C[C@H]1C,/,.,/,/,/,/
OC[C@@H]1Nc2ccc(C3=CCCCC3)cc2[C@@H]2[C@H]1CCN2Cc1nccs1,.,/,/,/,/,/
COc1ccc(S(=O)(=O)N(C)C[C@H]2OCCCC[C@H](C)Oc3ccc(NC(=O)C4CCCCC4)cc3C(=O)N([C@H](C)CO)C[C@@H]2C)cc1,.,.,/,/,/,/
CN1C(=O)c2cc(NC(=O)c3cccc(F)c3)ccc2OC[C@@H]2O[C@H](CC(=O)NCc3ccccc3)CC[C@H]21,.,.,/,/,/,/
N#C[C@H]1[C@H](c2ccc(C#Cc3ccccc3F)cc2)[C@@H](CO)N1C(=O)C1CCC1,.,99,103,101,.,.
O=C(Nc1ccccc1)N1CCCCN2[C@H](CO)[C@H](c3ccc(C#Cc4ccccn4)cc3)[C@H]2C1,.,103.6,99.1,.,.,.
C[C@@H]1CCCCO[C@@H](CN(C)Cc2ccc(C(F)(F)F)cc2)[C@H](C)CN([C@H](C)CO)C(=O)c2cc(NC(=O)C3CCCCC3)ccc2O1,.,118,.,104,.,.
C[C@H]1CN([C@@H](C)CO)C(=O)c2cccc(NC(=O)c3nc4ccccc4s3)c2O[C@@H]1CN(C)Cc1ccccc1,.,.,/,/,/,/
COc1ccc(C#Cc2ccc3c(c2)O[C@@H](CN(C)C(=O)Nc2cccc(OC)c2)[C@@H](C)CN([C@@H](C)CO)S3(=O)=O)cc1,/,?,105,108,37,34
CCS(=O)(=O)Nc1ccc2c(c1)C(=O)N(C)[C@@H]1CC[C@@H](CC(=O)N[C@@H]3CCN(Cc4ccccc4)C3)O[C@@H]1CO2,/,.,/,/,/,/
C[C@H]1CN([C@@H](C)CO)C(=O)c2ccccc2-c2ccccc2CO[C@H]1CN(C)C(=O)c1ccccc1,/,.,/,/,/,/
